Reference: PubChem BioAssay
Activity calls are given as the source filed them. The rule behind the calls is not given here.

target: Protein kinase 7 (PK7), Plasmodium falciparum 3D7 (PF3D7_0213400) (UniProt Q7YTF7); test: inhibition of Plasmodium PK7 catalytic activity – biochemical, TCAMS antimalarial set, Kinase-Glo luminescence (AID 1159587); details: recombinant PfPK7, Kinase-Glo ATP depletion luminescence
Sequence (Q7YTF7 1-343): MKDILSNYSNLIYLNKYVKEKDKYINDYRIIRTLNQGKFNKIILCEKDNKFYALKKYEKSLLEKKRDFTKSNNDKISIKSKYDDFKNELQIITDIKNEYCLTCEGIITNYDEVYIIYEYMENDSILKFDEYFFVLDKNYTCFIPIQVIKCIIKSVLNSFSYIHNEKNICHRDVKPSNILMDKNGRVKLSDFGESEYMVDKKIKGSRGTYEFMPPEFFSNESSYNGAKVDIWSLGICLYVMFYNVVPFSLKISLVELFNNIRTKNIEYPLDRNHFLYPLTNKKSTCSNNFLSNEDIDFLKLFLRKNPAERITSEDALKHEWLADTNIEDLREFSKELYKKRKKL

outcome, inactive:
CC1(C)N=C(N)N=C(N)N1OCc1cccs1, CC(C)c1cn2c3c(cc(C(=O)N[C@@H](Cc4ccccc4)[C@H](O)CNC4CCOCC4)cc13)N(C)S(=O)(=O)CC2, COc1ccc2nccc([C@@H](O)CN3CCC(NC(=O)/C=C/c4ccc5[nH]c(=O)ccc5c4)CC3)c2c1, Cc1ccc(C(=O)NC2CCN(CCNC(=O)Nc3cc(C)nc4ccccc34)CC2)cc1, CCOC(=O)c1ccc2nc(-c3ccc(C(=O)NC4CCN(Cc5ccccc5)CC4)s3)[nH]c2c1, COc1ccc(C(=O)Nc2cc(Br)c3c(c2)CNCC3)cc1C(F)(F)F, C=CCn1c(Sc2ccc(C#N)c([N+](=O)[O-])c2)nnc1-c1ccc(OC)cc1, CC(C)c1ccc2[nH]c(C(=O)NC3CCC(N4CCCc5ccc(C#N)cc5C4)CC3)cc2c1 (stereo not given), OC[C@H](Nc1nc(C(Oc2ccccc2)c2ccccc2)nc2[nH]ncc12)c1ccccc1 (stereo not given in full), COc1ccccc1-n1c(-c2ccc3ccccc3c2)csc1=NC(=O)c1ccccc1, CN(C)Cc1c(O)ccc2[nH]c(-c3ccc(OC(F)(F)F)cc3)nc12, COc1ccc(CN2CCC(N3CCc4cc(NC(=O)c5cc(C)on5)ccc43)C2)cc1Cl (stereo not given), CCN(CC)CCNc1ccc(Nc2ccnc3cc4ccccc4cc23)cc1, c1cncc(CCNCc2cccc(-c3ccc(-c4nc5ccccc5[nH]4)s3)c2)c1, CNC(=O)c1cc(Nc2nnc(-c3ccc(C)c(S(=O)(=O)NC4CCCCC4)c3)c3ccccc23)ccc1OC
